Assay results published in PubChem BioAssay AID651947 (Broad Institute, 2012).
Potency and affinity values are given separately. Results filed as inconclusive are left out. The source made the active and inactive calls.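 Rule for the calls: active = luminescence drop in HepG2 cells whose fitted half-effect dose is at most twice the top valid dose; inconclusive = flat curve with 30 to 70% signal loss, or unreliable fit; inactive = the rest.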

assay: HepG2 hepatoma cell viability loss – plate reader, dry powder, cytotoxicity control, dose response (AID 651947); settings: ATP luminescence (CellTiter-Glo), 48 h, stronger effect = lower value; at 26 µM unless noted

SMILES	max activity
COc1cccc(-c2nnc(SCc3ccccn3)o2)c1	26.5% [at 1.6 µM] (inactive)
COc1ccc(-c2nnc(SCc3ccc(Cl)cc3)o2)cc1	-16.2% [at 0.38 µM] (inactive)
N#Cc1ccccc1CSc1nnc(-c2ccccc2)o1	22.9% [at 3 µM] (inactive)
c1ccc(-n2cc(CSc3nnc(C4CCCC4)o3)nn2)cc1	20.3% [at 0.38 µM] (inactive)
COc1ccc(-c2nnc(SCc3ccccn3)o2)cc1	-23.2% [at 1.6 µM] (inactive)
O=C(Cc1ccccc1)C(C(=O)c1nnc(-c2ccccc2)o1)c1ccccc1 (stereo unspecified)	-29.7% (inactive)
CCSc1nnc(-c2ccccc2)o1	23.2% [at 12 µM] (inactive)
Fc1cccc(CSc2nnc(-c3ccccc3)o2)c1	-9.21% [at 12 µM] (inactive)
c1ccc(CSc2nnc(C3CCCCC3)o2)cc1	16.5% [at 3 µM] (inactive)
CS(=O)(=O)c1cccc(CSc2nnc(-c3ccccc3)o2)c1	-12.6% [at 0.38 µM] (inactive)
FC(F)(F)Oc1ccc(-c2nnc(SCc3ccccc3)o2)cc1	21.1% [at 12 µM] (inactive)
Fc1ccc(-c2nnc(SCc3cn(-c4ccccc4)nn3)o2)cc1	-8.15% (inactive)
FC(F)(F)Oc1ccccc1CSc1nnc(-c2ccccc2)o1	-50.7% [at 1.6 µM] (inactive)
N#Cc1cccc(-c2nnc(SCc3ccccc3)o2)c1	15.2% (inactive)
Fc1ccc(-c2nnc(SCc3ccccc3)o2)cc1	14.5% (inactive)
Fc1ccc(Cn2cc(CSc3nnc(C4CCC4)o3)nn2)cc1	-41.8% [at 0.38 µM] (inactive)
FC1(F)CN(CCSc2nnc(-c3ccccc3)o2)C1	-36.2% [at 0.8 µM] (inactive)
c1ccc(-c2nnc(SCc3ncco3)o2)cc1	8.06% [at 0.195 µM] (inactive)

SMILES	max activity
c1ccc(CSc2ncc(-c3ccccc3)o2)cc1	-32.2% [at 0.195 µM] (inactive)
N#Cc1ccc(CSc2nnc(-c3ccccc3)o2)cc1	-47.6% [at 3 µM] (inactive)
Fc1cccc(-c2nnc(SCc3ccccn3)o2)c1	26.1% [at 12 µM] (inactive)
COc1ccccc1-c1nnc(SCc2ccccn2)o1	-21.6% (inactive)
c1ccc(CCc2nnc(-c3ccccc3)o2)cc1	27.6% (inactive)
FC(F)(F)Oc1ccccc1-c1nnc(SCc2ccccc2)o1	-9.41% [at 6 µM] (inactive)
CS(=O)(=O)c1cccc(-c2nnc(SCc3ccccc3)o2)c1	26.3% [at 0.8 µM] (inactive)
FC1(F)CCN(CCSc2nnc(-c3ccccc3)o2)CC1	-22.5% [at 1.6 µM] (inactive)
Cc1cccc(CSc2nnc(-c3ccccc3)o2)c1	-51.5% [at 0.195 µM] (inactive)
c1ccc(-c2nnc(SC(c3ccccc3)c3ccccc3)o2)cc1	-33% [at 0.8 µM] (inactive)
Fc1ccccc1CSc1nnc(-c2ccccc2)o1	-57.5% (inactive)
Cc1ccc(-c2nnc(SCc3ccccn3)o2)cc1	-42.6% [at 0.38 µM] (inactive)
Clc1ccc(CSc2nnc(-c3ccccc3)o2)cc1	-22.7% [at 0.8 µM] (inactive)
Fc1ccccc1-c1nnc(SCc2ccccc2)o1	-29.8% [at 0.195 µM] (inactive)
CS(=O)(=O)c1ccccc1CSc1nnc(-c2ccccc2)o1	-12.5% [at 12 µM] (inactive)
Fc1ccc(Cn2cc(CSc3nnc(C4CCCC4)o3)nn2)cc1	-18.5% [at 6 µM] (inactive)
O=C(Cc1ccccc1)c1nnc(-c2ccccc2)o1	-24.7% [at 0.8 µM] (inactive)
c1ccc(CSc2nnc(C3CCCC3)o2)cc1	-59.1% [at 6 µM] (inactive)
